Measured values reported in PubChem BioAssay (NCI).
About 79,000 compounds went through this panel and 15% of them were active in at least one assay; those are over-represented in the sample as a whole. A number with no mark means an inactive call. Activity calls are given as the source filed them. Rule as the data show it: active = growth inhibition above about 70%; inactive = the rest.

Assay: NCI Yeast Anticancer Drug Screen. Data for the sgs1 strain (AID 173);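 also: 0% = growth of vehicle-only control cultures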
Conditions: S. cerevisiae sgs1 mutant, hits give high values
Description: Growth inhibition of yeast strains with defined genetic alterations is measured as a screen for potential anti-cancer activity. Selected strains with alterations in DNA damage repair or cell cycle control were exposed to compounds and growth inhibition was measured relative to vehicle treated controls. The strain used in this assay is sgs1

SMILES	growth inhibition (at 1.2 µM)	growth inhibition (at 3.7 µM)	growth inhibition (at 11.0 µM)	growth inhibition (at 33.0 µM)	growth inhibition (at 100.0 µM)
Oc1ccc(SCc2ccc(NCc3ccccc3)cc2)cc1	-33%	-63%	-41%	26%	87% (active)
COC(=O)CCC(NC(=S)N/N=C(\C)c1ccccn1)C(=O)OC (stereo not given)	-14%	-15%	20%	67%	92% (active)
O=C1OC(C2=CC(=O)c3ccccc3C2=O)C(Cl)=C1Cl (stereo not given)	4%	13%	48%	79% (active)	87% (active)
O=C(CC(=O)n1nc(-c2ccccc2)c(N=Nc2ccc(Cl)cc2)c1-c1ccccc1)Nc1cccc(Cl)c1	-4%	-2%	1%	0%	1%
O=C1c2cccnc2C(=O)C2C3C=CC(C3)C12 (stereo not given)	18%	36%	75% (active)	93% (active)	98% (active)
Cc1ccc2nc(-c3cccc([N+](=O)[O-])c3)oc(=O)c2c1	-20%	-16%	-19%	-18%	-11%
CCOC(=O)C(C(=O)OCC)=P(c1ccccc1)(c1ccccc1)c1ccccc1	0%	0%	0%	4%	94% (active)
COc1ccc(C(=O)Oc2ccccc2Br)cc1	-18%	-13%	-11%	3%	36%
